# The source made the active and inactive calls.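 The calls were made as follows: active = lower max turbidity than the uninhibited signal, meaning microtubule assembly was blocked; inactive = reaching the full max turbidity.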
# Assay: Assay for Inhibitors of Tau-Mediated Microtubule Assembly
# Conditions: purified tubulin + K18 tau, A340 turbidity kinetics, 45 min, at 50 µM; half-max time: measured here: time to half-max turbidity, stronger effect = higher value; max turbidity: stronger effect = lower value
# Text: NIH Molecular Libraries Probe Production Network [MLPCN] NIH Chemical Genomics Center [NCGC] MLPCN Grant: X01 MH083262-01 Assay Provider: Carlo Ballatore, University of Pennsylvania NCGC Assay Overview: The microtubule-associated protein tau is an abundant protein in the axons of neurons that stabilizes microtubules. With its ability to modulate microtubule dynamics, tau contributes directly or indirectly, to key structural and regulatory cellular functions. Particularly important is the influence tau exerts on axonal transport, which allows signaling molecules, trophic factors and other essential cellular constituents to travel along the axons. Under pathological conditions, tau becomes sequestered into insoluble aggregates called neurofibrillary tangles. This phenomenon is believed to have pathological consequences by promoting axonal transport deficits that ultimately lead to synaptic dysfunction and neuronal loss. Because tau binds and stabilizes microtubules, tau fibrillization inhibitors were tested whether they interfere with tau-mediated tubulin polymerization. An in vitro assay was used where purified brain tubulin monomers were assembled into microtubules after the addition of GTP and tau. Microtubule assembly was monitored by the change in absorbance at 340 nm. Hong, M., Zhukareva, V., Vogelsberg-Ragaglia, V., Wszolek, Z., Reed, L., Miller, B. I., Geschwind, D. H., Bird, T. D., McKeel, D., Goate, A., Morris, J. C., Wilhelmsen, K. C., Schellenberg, G. D., Trojanowski, J. Q., and Lee, V. M. Y. (1998) Science 282, 1914-1917.
# NCGC Assay Protocol Summary: Lyophilized bovine brain tubulin was reconstituted in RAB (100 mM MES, pH 6.9; 1 mM EDTA; 0.5 mM MgSO4) at a concentration of 10 mg/ml. Compounds (50 uM) were added to K18 tau (40 uM) in RAB and pre-incubated at room temperature for 60 minutes. To initiate the MT assembly reaction, 8.25 ul per well of 10 mg/ml tubulin was dispensed on a UV-clear 384-well plate, followed by 1.0 ul of 100 mM GTP in RAB and 41.25 ul of the compound:tau mixture. […] The plate was incubated in a Spectramax M5 plate reader at 37 C and the absorbance at 340 nm was read every minute for 45 minutes.
Structure (SMILES),half-max time,max turbidity
O=C(Cc1ccccc1)Nc1sc2c(c1C(=O)Nc1ccc(Cl)cc1)CCCC2,10 min,0.682 (inactive)
COC(=O)c1c(NC(=O)C(C)(C)C)sc2c1C(C(=O)OC)CC2 (stereo unspecified),12.9 min,0.839 (inactive)
COC(=O)c1c(NC(=O)CCCOc2ccc(C(C)(C)C)cc2)sc2c1C(C(=O)OC)CC2 (stereo unspecified),12.6 min,1.01 (inactive)
CCOC(=O)c1nn(-c2ccccc2)c(=O)c2c(N)scc12,12.3 min,0.65 (inactive)
COC(=O)c1nn(-c2ccc(OC)cc2)c(=O)c2c(N)sc(C)c12,13.3 min,0.579 (inactive)
COC(=O)c1c(NC(=O)CCCOc2ccc(C)cc2)sc2c1C(C(=O)OC)CC2 (stereo unspecified),11.1 min,0.764 (inactive)
CCOC(=O)c1nn(-c2ccc(OC)cc2)c(=O)c2c(N)scc12,12.7 min,0.782 (inactive)
COC(=O)c1c(NC(=O)CCCOc2cccc(C)c2)sc2c1C(C(=O)OC)CC2 (stereo unspecified),12 min,0.825 (inactive)
